Source: PubChem (several laboratories)
Hits are enriched below; roughly 2.2% of the tested compounds scored in any of these assays.
IEC-6 cytotox = IEC-6 cytotoxicity, counter-screen for KLF5 inhibitors | hit rate 0.78% among 290,000 | inhibition, % at 5 µM | AID 1825 | luminescence viability;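 also: 0% = plate median of test compound wells and 100% = cytotoxic reference compound wells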
BaF3 parental = parental Ba/F3 viability inhibition as JAK2V617F counter-screen | CellTiter-Glo ATP luminescence | inhibition, % at 5.6 µM | hit rate 1.1% among 220,000 | AID 1486;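 active = inhibition above a per-campaign cutoff, the mean inhibition of all tested compounds plus 3 SD, cut at about 27% in these data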;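 also: 0% = DMSO wells and 100% = JAK Inhibitor I control wells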
APP transl inh = APP translation inhibition; SH-SY5Y APP 5'UTR-luciferase reporter, luminescence; inhibition, % at 2 µM; hit rate 0.82% among 190,000;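 active = inhibition above a set limit, derived from the sample mean plus 3 SD, cut at about 45% in these data; inconclusive = one replicate passes the limit while the other fails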
Ba/F3 V617F tox = loss of viability in JAK2V617F-driven Ba/F3 cells; Ba/F3 EpoR-JAK2V617F viability, ATP luminescence; inhibition, % at 5.6 µM; hit rate 1.1% among 220,000;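 active = inhibition above the campaign mean plus 3 SD over all tested compounds, cut at about 24% in these data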;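 also: cytokine-independent growth of Ba/F3 cells driven by EpoR plus mutant JAK2; 0% = DMSO-treated cells and 100% = JAK inhibitor I control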
KLF5 inh = suppresses KLF5 promoter-driven expression | hit rate 0.23% among 290,000 | inhibition, % at 5 µM | DLD-1 KLF5 promoter-luciferase reporter, luminescence;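 active = inhibition above a per-plate limit of that plate's mean compound inhibition plus 3 SD, cut at about 60% in these data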;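 also: 0% = DMSO wells and 100% = LY294002 at 200 µM; higher means less KLF5 promoter-driven luciferase light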
aSyn 5UTR inh = 5' untranslated region of α-synuclein, MLPCN primary screen | alpha-synuclein 5'UTR reporter, inhibitor activity | inhibition, % (tested at 7.5 µM) | hit rate 0.82% among 300,000 | AID 1813; in the data active = inhibition above about 60%; inconclusive = no clear call, values can overlap the other calls;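 also: H4 neuroglioblastoma cells stably carrying SNCA 5'UTR luciferase fusion; 0% = DMSO wells and 100% = positive control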
IEC-6 cytotox cf = IEC-6 cytotoxicity, confirmation assay; shares compounds with IEC-6 cytotox; IEC-6 rat intestinal epithelial viability, luminescence; inhibition, % at 5 µM; hit rate 63% among 1,900; AID 1907;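 also: 0% = vehicle and 100% = reference cytotoxic drug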
* hit, by the source's call; ? = inconclusive; . = no result shown. Rule as the data show it, unless noted: active = inhibition above about 22%; inactive = the rest.

SMILES | IEC-6 cytotox | BaF3 parental | APP transl inh | Ba/F3 V617F tox | KLF5 inh | aSyn 5UTR inh | IEC-6 cytotox cf
S=C(Nc1ccc(Cl)cc1)Nc1cccc2cnccc12 | 8 | 7 | 16 | 12 | 4 | -13 | .
COc1cccc(/C=N/Nc2snc(SC)c2C#N)c1 | 44* | 3 | -30 | 1 | 17 | . | 37*
COc1cc(/C=N/Nc2nc(N3CCCC3)nc(N3CCCC3)n2)ccc1O | 3 | 2 | 0 | 0 | -8 | 0 | .
FC(F)(F)c1cccc(-c2nc3nc(Cl)c(Cl)nc3[nH]2)c1 | 31* | 3 | . | 4 | -47 | 13 | 39*
COc1ccc2oc3cc(C)[n+]([O-])c(-c4ccc(Br)cc4)c3c2c1 | 11 | 6 | 15 | 6 | 16 | 23 | .
CN(C)CC(CCC(CN(C)C)C(O)(c1ccccc1)c1ccccc1)C(O)(c1ccccc1)c1ccccc1 (stereo not drawn) | 45* | . | . | . | 2 | 101* | 42*
COc1cc2ncnc(NCc3ccccc3)c2cc1OC | 26* | 5 | -2 | 1 | 6 | 15 | 30*
CC(OC(=O)CCCN=C1NS(=O)(=O)c2ccccc21)C(=O)Nc1ccccc1F (stereo not drawn) | . | . | . | . | . | -2 | .
O=C(NCCNC(=O)c1cnccn1)c1ccc(Cl)c(Cl)c1 | 11 | . | . | . | -14 | 10 | .
COc1ccc(/C=N\NC(=O)c2ccccc2F)cc1COc1ccc(F)cc1 | 23* | . | . | . | 14 | -48 | 14
CC1CCCN(C(=O)COC(=O)CNS(=O)(=O)c2ccc3ccccc3c2)C1 (stereo not drawn) | . | . | . | . | . | 8 | .
CC1c2cc3c(cc2CCN1C(=O)c1cccc(Cl)c1)OCCCO3 (stereo not drawn) | 25* | . | . | . | -10 | -65 | 8
O=C(N/N=C/c1ccccn1)c1ccc(Cl)c(Cl)c1 | 22* | . | . | . | -4 | -20 | 11
Cc1nn(Cc2ccc(C(=O)N3CCCC3)o2)c(C)c1[N+](=O)[O-] | -10 | . | . | . | -22 | 14 | .
CC(=O)c1ccc(-c2ccc(C(=O)NCC3CCCO3)o2)cc1 (stereo not drawn) | . | . | . | . | . | -28 | .
Nc1ncnc(N)c1N=Nc1ccccc1 | 36* | . | . | . | -65 | 112* | 19
Cc1ccc(NC(=O)c2ccc(Cl)cc2[N+](=O)[O-])nc1 | 38* | 64* | 24 | 74* | 50 | -13 | 49*
Cc1cc(C(=O)NC2CCCc3c2cnn3-c2cccc(C)c2C)n(C)n1 (stereo not drawn) | 36* | . | . | . | 20 | -3 | 29*
Cc1ccc(Nc2nc(N)nc(CCl)n2)c(C)c1 | 100* | 30* | . | 99* | -15 | -45 | 5
CCOc1ccc(S(=O)(=O)NCc2ccncc2)cc1NC(=O)c1ccccc1F | 3 | . | . | . | -16 | -4 | .
CCn1cc(CNC(=O)c2cc(COc3ccc(F)cc3Cl)on2)cn1 | -1 | 0 | -1 | -2 | -15 | 10 | .
COc1ccc(OC)c(-c2csc(NC(=O)c3ccc(F)cc3)n2)c1 | 34* | . | . | . | 19 | -202 | 16
COc1ccc(CCNC(=O)c2cc3c(=O)n4cccc(C)c4nc3n(Cc3ccco3)c2=N)cc1OC | 36* | . | . | . | -3 | 2 | 1
CC(NCc1ccccc1)C1COc2ccccc2O1 (stereo not drawn) | -7 | 2 | -19 | -1 | -25 | 9 | .
CCC(=O)Nc1cccc(-c2ccc(N3CCC(C)CC3)nn2)c1 | 10 | . | . | . | 50 | 41 | .
SMILES | IEC-6 cytotox | BaF3 parental | APP transl inh | Ba/F3 V617F tox | KLF5 inh | aSyn 5UTR inh | IEC-6 cytotox cf
Cc1cc2cc3c(cc2nc1SCC(=O)N1CCCC1)OCCO3 | 30* | . | . | . | -4 | 2 | 38*
N#CC1=C(N)Oc2cc(N)ccc2C1c1cc(Br)cs1 (stereo not drawn) | 24* | . | . | . | 1 | -75 | 10
O=C(NCCS(=O)(=O)N1CCN(c2ccccc2)CC1)C1CCCC1 | . | . | . | . | . | 11 | .
COc1cc(-c2noc(C)c2C#CCO)cc(OC)c1OC | 5 | . | . | . | -12 | 13 | .
N#C/C(=C\c1ccccn1)c1ccccn1 | 28* | . | . | . | -46 | -51 | 17
COC(=O)Nc1nc(-c2ccccc2)c(C(=O)c2ccccc2)s1 | 84* | 78* | 95* | 80* | 53 | 100* | 56*
O=C(Nc1ccc(Cl)c(S(=O)(=O)N2CCOCC2)c1)c1ccccc1-c1ccc(C(F)(F)F)cc1 | -7 | 6 | -5 | 3 | -4 | 49 | .
O=[N+]([O-])c1ccc(/C=C/c2ccc3ccccc3n2)cc1 | 88* | 9 | -165 | 1 | -95 | 46 | 67*
O=C(NCc1cccnc1)c1ccc([N+](=O)[O-])o1 | 32* | -6 | 7 | 1 | -17 | -117 | 16
CCOc1ccccc1/C=C/c1onc(C)c1S(=O)(=O)N1CCC(C(=O)NC(C)(C)C)CC1 | 0 | . | . | . | 9 | -4 | .
Cc1cc(C)c(S(=O)(=O)N(C)CC(=O)NCCN2CCOCC2)c(C)c1 | -3 | . | . | . | -9 | -5 | .
COc1ccc(NC(=O)CC(C)n2ccnc2)cc1 (stereo not drawn) | -4 | . | . | . | -18 | -15 | .
COCCCNC(=O)CN1C(=O)COc2ccc(S(=O)(=O)N3CCOCC3)cc21 | 5 | . | . | . | -15 | -9 | .
CCOC(=O)C1(CCOc2ccccc2)CCN(Cc2ccc(O)c(OC)c2)CC1 | -1 | . | . | . | -2 | -38 | .
CC(=O)c1ccc(Nc2cc(C)nc3c(C)cccc23)cc1 | 81* | 76* | 87* | 77* | 35 | 8 | 60*
COc1ccc(C(=O)Nc2c(N)nc[nH]c2=O)cc1 | . | . | . | . | . | -13 | .
CCN(Cc1ccccc1)C(=O)COC(=O)Cn1cnc2ccccc21 | 0 | 5 | -4 | 3 | -27 | -5 | .
COc1cccc(CNc2ncc(C(=O)Nc3cc(OC)c(OC)c(OC)c3)c(C)n2)c1 | 30* | . | . | . | 22 | -22 | 12
COc1ccc(/C=C2\CCc3ccccc3C2=O)cc1O | 28* | . | . | . | 3 | 14 | 3
O=c1c2ccccc2nc2c3ccccc3c(NCCO)nn12 | -8 | 5 | -11 | 0 | 7 | 0 | .
CCC(=O)Nc1cc(C(=O)OC(C(=O)c2ccc(C)c(C)c2)c2ccccc2)ccc1C (stereo not drawn) | 4 | 5 | 3 | 1 | -13 | 43 | .
CCn1c(SCC(=O)c2ccccc2)nc2ccccc2c1=O | 61* | 7 | 2 | 3 | -8 | -21 | 37*
NC1=NC2(CCCC2)N=C(Nc2ccccc2)N1 | 1 | 2 | . | -5 | -41 | -11 | .
C/C(=N\NC(=O)CN1CCCCC1)c1ccccc1O | 42* | . | . | . | -10 | 46 | 19
Cc1cccc(NNC(=O)C(=O)NNc2cccc(C)c2)c1 | 34* | -1 | . | -1 | 34 | -7 | -14
N#C/C(N=Nc1ccccc1O)=N\Nc1ccccc1O | . | . | . | . | . | 29 | .
